Screening results from PubChem BioAssay.
CYP2C9 inh: inhibitors of human CYP2C9; P11712; CYP2C9 Supersomes, luciferin-H conversion, luminescence; inhibition, % at 5 µM; 20% of 96,000 active; AID 777;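 active means blocking of liver enzyme CYP2C9 beyond about 50% at 5 µM, limit read from the data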
CYP2C19 inhib: blocks human cytochrome P450 2C19; inhibition, % at 5 µM; CYP2C19 Supersomes, luciferin-H EGE luminescence, 30 min; 21% of 96,000 active;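 active means CYP2C19 inhibition above a set limit at 5 µM in the primary screen, cut at about 50% in these data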;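 further: plate controls were negative control wells for no effect and 2.5 mM tranylcypromine positive control for full effect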
Target sequence (P33261 whole entry, looked up): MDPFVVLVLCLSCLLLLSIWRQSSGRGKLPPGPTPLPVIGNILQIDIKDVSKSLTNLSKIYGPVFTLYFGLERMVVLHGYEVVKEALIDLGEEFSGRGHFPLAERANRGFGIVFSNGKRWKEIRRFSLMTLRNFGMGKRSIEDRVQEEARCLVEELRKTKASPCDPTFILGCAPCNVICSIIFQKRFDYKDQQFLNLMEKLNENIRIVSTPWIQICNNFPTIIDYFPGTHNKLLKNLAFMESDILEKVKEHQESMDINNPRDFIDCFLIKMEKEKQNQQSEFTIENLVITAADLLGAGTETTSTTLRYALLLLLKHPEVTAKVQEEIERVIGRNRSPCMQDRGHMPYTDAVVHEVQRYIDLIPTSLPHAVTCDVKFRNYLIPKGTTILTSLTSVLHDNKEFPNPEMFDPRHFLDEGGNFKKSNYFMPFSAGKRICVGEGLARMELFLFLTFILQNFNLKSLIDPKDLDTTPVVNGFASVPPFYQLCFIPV
PLAP activator: activators of human placental alkaline phosphatase; P05187; 1.2% of 96,000 active; activation fold at 20 µM; purified PLAP enzyme, luminescent substrate read-out; hits give high values; in the data active means activation fold above about 2
CYP2C19 activ: activators of human cytochrome P450 2C19. P33261. recombinant CYP2C19, luciferin-H EGE luminescence; hits give high values; 0 = fully inhibited enzyme, 1 = untreated enzyme. activation factor at 5 µM. 96,000 tested, under 10 active. AID 1025;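 active means activation factor of at least 2 at 5 µM in the primary screen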;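 further: 0 = wells with 2.5 mM tranylcypromine and 1 = vehicle-only wells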
CYP2C9 activ: activators of human CYP2C9; P11712; recombinant CYP2C9, luciferin-H conversion, luminescence; hits give high values; factor 1 = untreated enzyme, 0 = blocked; activation factor at 5 µM; 1.4% of 96,000 active; AID 1024;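 active means activation factor of 2 or more for CYP2C9 at a 5 µM dose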;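 further: 0 = sulfaphenazole-blocked wells and 1 = vehicle-only wells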
An asterisk follows results filed as active. Compounds with a hit are over-represented: about 31% of the library has one in this group of screens.

SMILES	CYP2C9 inh	CYP2C19 inhib	PLAP activator	CYP2C19 activ	CYP2C9 activ
C(=N\c1nccs1)/Nc1nccs1	12	5	1.1	0.9	0.9
Cc1cc(NC(=O)c2cc3n(n2)C(C(F)(F)F)CC(c2ccco2)N3)no1 (centres undefined)	51*	13	0.8	0.9	0.5
O=C(CC1(O)C(=O)N(C/C=C/c2ccccc2)c2ccccc21)c1ccccn1 (centres undefined)	82*	92*	1	0.1	0.2
Cn1ccnc1SCC(=O)Nc1cccc2ccccc12	-61	97*	0.9	0	1.6
Cc1ccc(S(=O)(=O)Nc2c(C)nn(C)c2C)cc1	5	79*	0.9	0.2	1
Cc1nc2c(C(=O)NCc3ccc4c(c3)OCO4)c[nH]n2c(=O)c1Cl	77*	-12	1.2	1.1	0.2
Cc1ccc(N(C(=O)C2CCC(=O)N2)C2(C(=O)NC3CCCC3)CCCCC2)cc1 (centres undefined)	22	4	1.4	1	0.8
O=C(CCN1CCc2ccccc2CC1)c1ccc2c(c1)OCCO2	71*	55*	1.4	0.4	0.3
CC(C)(C)c1ccc(OCC(=O)Nc2ccc(-c3nc4cccnc4o3)cc2)cc1	40	28	2*	0.7	0.6
CCOC(=O)Cc1nnc(NC(=O)C(CC)Sc2nnc3c4ccccc4n(C)c3n2)s1 (centres undefined)	94*	48	1.4	0.5	0.1
CN(C)c1cccc(C(=O)OCc2cc(=O)oc3cc(O)ccc23)c1	79*	57*	1.6	0.4	0.2
CCN1CCN(Cc2nc3c(c(=O)n(C)c(=O)n3C)n2C(C)C(C)=O)CC1 (centres undefined)	32	68*	0.9	0.3	0.7
CCCNC(=O)c1cc2c(C(F)(F)F)nn(C)c2s1	0	6	1	0.9	1
COC(=O)c1ccc(NC(=O)COc2ccccc2OC)cc1	20	44	0.8	0.6	0.8
Clc1ccc(CSc2ncn[nH]2)cc1	5	28	1.7	0.7	0.9
Cc1cc(C)c(NC2=NS(=O)(=O)c3ccccc32)c(C)c1	3	-8	1.1	1.1	1
CCOc1ccccc1N1CCN(Cc2ccc(Br)s2)CC1	52*	45	1.2	0.5	0.5
COc1cccc(CN2CCN(C(=O)CC(C)C)CC2)c1	-8	39	1.5	0.6	1.1
CCCCS/C(=C(/C#N)C(N)=O)c1cc2c([nH]1)CCCC2	35	34	0.7	0.7	0.6
CCN(C(=O)C1CCN(S(=O)(=O)c2cccc3nonc23)CC1)c1ccccc1	26	18	1.4	0.8	0.7
Cc1ccc(CCNC(=O)C2CCC(=O)N2Cc2cccnc2)cc1 (centres undefined)	40	59*	1.3	0.4	0.6
CCN(CCCNC(=O)CCCn1c(=O)[nH]c2ccccc2c1=O)c1cccc(C)c1	62*	48	1.1	0.5	0.4
C=CCOc1cccc(C2C(C(=O)c3ccco3)=C(O)C(=O)N2Cc2ccncc2)c1 (centres undefined)	84*	26	1.1	0.7	0.2
CCn1c(/N=C/c2c[nH]c3ccccc23)nc2ccccc21	90*	61*	1.2	0.4	0.1
Cc1nc(NC(=O)c2cc3c(s2)CCCCC3)sc1C(=O)N(C)C	56*	34	1	0.7	0.4
SMILES	CYP2C9 inh	CYP2C19 inhib	PLAP activator	CYP2C19 activ	CYP2C9 activ
CCCCCCc1ccc(OCC(=O)OC)cc1OCC(=O)OC	30	21	1.4	0.8	0.7
CCCCC(CC)C(=O)NCCCN1CCN(CCCNC(=O)C(CC)CCCC)CC1 (centres undefined)	11	4	1.7	1	0.9
C1CN(c2nc3nonc3n3nnnc23)CCO1	28	18	1	0.8	0.7
CCCN1C(=O)c2ccc(C(=O)Nc3nccs3)cc2C1=O	10	8	1	0.9	0.9
Cc1cccc(NC(=O)CSCc2c(C)noc2C)c1C	-9	74*	0.9	0.3	1.1
Cc1ccc(C(=O)N/C(=C\c2cccs2)C(=O)NCCCn2ccnc2)cc1C	54*	48	1.1	0.5	0.5
CCCCOc1ccc(N2C(=O)CC(NCCc3ccc(S(N)(=O)=O)cc3)C2=O)cc1 (centres undefined)	45	-1	2.1*	1	0.6
COC(=O)c1ccc(OCC(O)CN2CCC(C)CC2)cc1 (centres undefined)	11	9	1	0.9	0.9
CCOC(=O)Cn1nc(/C=C/c2ccc(C(C)C)cc2)ccc1=O	19	12	1.3	0.9	0.8
CCOc1ccc(C2Sc3ccccc3NC3=C2C(=O)OC3)cc1 (centres undefined)	56*	68*	1.1	0.3	0.4
CC(CCc1ccccc1)NC(=O)c1nnc(Cc2ccc(Cl)cc2)o1 (centres undefined)	15	16	0.9	0.8	0.8
CC12CN(S(=O)(=O)c3ccccc3)CC(C)(CN(S(=O)(=O)c3ccccc3)C1)C2	8	12	0.9	0.9	0.9
COc1ccc(S(=O)(=O)N2CCC(C(=O)NCc3ccccn3)CC2)cc1C	-130	24	1.7	0.8	2.3*
Cc1ccc(S(=O)(=O)C/N=C(/NC(=S)N(c2ccccc2)c2ccccc2)c2ccccc2)cc1	69*	28	1	0.7	0.3
COc1ccc(NC(=O)C23CC4CC(C2)CC(n2cnc(Br)n2)(C4)C3)c(OC)c1	-6	5	1.6	1	1.1
COc1ccc(CCNC(=O)CCCn2c(SCC#N)nc3ccccc3c2=O)cc1OC	65*	39	1	0.6	0.4
O=C(O)c1cccc(CSc2nnc(-c3ccco3)o2)c1	-8	-5	1.5	1.1	1.1
O=C(CCSc1nccn1Cc1ccccc1)N1CCOCC1	-20	15	1.3	0.9	1.2
CCc1nccn1S(=O)(=O)c1cc(C)c(OC)cc1C	10	22	0.9	0.8	0.9
CCOC(=O)c1c(CNCCN(CC)CC)n(C)c2cc(Br)c(OC)cc12	-35	7	1.7	0.9	1.4
CCC(=O)Nc1sc2c(c1C(N)=O)CCC2	36	11	0.9	0.9	0.6
CC(/C=N\N1CCN(c2ccc(Cl)cc2)CC1)=C\c1ccccc1	-2	2	0.8	1	1
CCOc1ccc(NC2=NC(C(=O)NCc3ccccc3)CC(=O)N2)cc1 (centres undefined)	25	62*	1	0.4	0.7
CC(=O)Nc1cccc(NC(=O)C2CC3CCC2C3)c1 (centres undefined)	13	17	1	0.8	0.9
Cc1ccc(NC(=O)Cn2cccc2)c(C)c1	0	71*	1.2	0.3	1
CN(C)S(=O)(=O)c1ccc(NC(=O)c2cc3ccccc3o2)cc1	3	14	0.7	0.9	1
O=C(CCSc1nc(-c2ccco2)cc(C(F)(F)F)n1)N1CCN(c2ccccc2)CC1	76*	81*	1.3	0.2	0.2
